Inconclusive results are not listed. Activity calls are given as the source filed them. Unless noted, calls come from the whole dose curve; as a rule, active = well fitted curve in the direction sought with a large enough effect; inconclusive = small, poorly fitted or top-dose-only effect, or another doubt; inactive = no such curve, though single readings can be large; an effect the other way counts as inactive or inconclusive.
Experiments:
[1] = target: Lysosomal acid glucosylceramidase (Homo sapiens) (UniProt P04062); assay: Glucocerebrosidase-p2 (AID 348; in the data active = potency below about 10 µM; note: potency is the fitted concentration of half-maximal effect); conditions: purified GBA, blue fluorogenic substrate, 40 min
Sequence of Lysosomal acid glucosylceramidase (Homo sapiens) (P04062 whole entry, looked up): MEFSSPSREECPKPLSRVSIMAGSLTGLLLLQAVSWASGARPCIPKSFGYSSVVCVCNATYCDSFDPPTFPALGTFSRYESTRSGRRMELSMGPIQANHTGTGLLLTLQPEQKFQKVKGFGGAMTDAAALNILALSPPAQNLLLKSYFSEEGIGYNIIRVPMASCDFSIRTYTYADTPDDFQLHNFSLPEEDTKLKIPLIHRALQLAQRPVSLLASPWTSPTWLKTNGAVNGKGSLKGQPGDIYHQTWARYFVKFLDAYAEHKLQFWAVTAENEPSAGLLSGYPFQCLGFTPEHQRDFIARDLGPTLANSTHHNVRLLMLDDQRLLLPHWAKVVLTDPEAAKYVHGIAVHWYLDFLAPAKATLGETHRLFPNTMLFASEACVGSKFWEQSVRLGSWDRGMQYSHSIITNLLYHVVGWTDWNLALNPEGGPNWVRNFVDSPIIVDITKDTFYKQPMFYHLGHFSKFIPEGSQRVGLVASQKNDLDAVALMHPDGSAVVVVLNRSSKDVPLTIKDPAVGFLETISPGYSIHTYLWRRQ
Method in brief: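 Normal human glucocerebrosidase (0.2 nM) with blue fluorogenic substrate (80 uM final) in citrate/phosphate pH 5.9 with 10mM sodium taurocholate, 0.01% tween-20; 40 min RT, NaOH/glycine stop; fluorescence Ex 365/Em 440; AC50 from a titration from 0.6 nM upwards.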

[2] = NFAT Signaling Pathway (AID 444; active = well fitted curve in either direction with a large enough effect, not every such curve was filed as active;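 note: carbachol stimulus at about its EC50 of 1 µM final; % is set by controls: 0 for no effect and ±100 for the full control effect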); conditions: Jurkat NFAT-bla M1, carbachol, beta-lactamase ratio, 5 h; at 7.69 µM (top of the series) unless noted
Method in brief: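 Jurkat cells carrying an NFAT-driven β-lactamase reporter and co-transfected muscarinic M1 receptor were treated with compound plus carbachol (1 uM final, an EC50 level) for 5 h at 37 °C. CCF4 loading followed for 1 h at RT; 460/530 nm ratio gave %activity.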

[3] = target: Glucocorticoid receptor (Homo sapiens) (UniProt P04150); assay: GR-GFP Redistribution (AID 450;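 active = compounds whose dose series gives a full or clear partial fitted curve of increased nuclear translocation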; note: potency is the fitted concentration of half-maximal effect); conditions: U2OS GR-GFP nuclear translocation, laser cytometry, 2 h
Sequence of Glucocorticoid receptor (Homo sapiens) (P04150 whole entry, looked up, the tested form may be a part): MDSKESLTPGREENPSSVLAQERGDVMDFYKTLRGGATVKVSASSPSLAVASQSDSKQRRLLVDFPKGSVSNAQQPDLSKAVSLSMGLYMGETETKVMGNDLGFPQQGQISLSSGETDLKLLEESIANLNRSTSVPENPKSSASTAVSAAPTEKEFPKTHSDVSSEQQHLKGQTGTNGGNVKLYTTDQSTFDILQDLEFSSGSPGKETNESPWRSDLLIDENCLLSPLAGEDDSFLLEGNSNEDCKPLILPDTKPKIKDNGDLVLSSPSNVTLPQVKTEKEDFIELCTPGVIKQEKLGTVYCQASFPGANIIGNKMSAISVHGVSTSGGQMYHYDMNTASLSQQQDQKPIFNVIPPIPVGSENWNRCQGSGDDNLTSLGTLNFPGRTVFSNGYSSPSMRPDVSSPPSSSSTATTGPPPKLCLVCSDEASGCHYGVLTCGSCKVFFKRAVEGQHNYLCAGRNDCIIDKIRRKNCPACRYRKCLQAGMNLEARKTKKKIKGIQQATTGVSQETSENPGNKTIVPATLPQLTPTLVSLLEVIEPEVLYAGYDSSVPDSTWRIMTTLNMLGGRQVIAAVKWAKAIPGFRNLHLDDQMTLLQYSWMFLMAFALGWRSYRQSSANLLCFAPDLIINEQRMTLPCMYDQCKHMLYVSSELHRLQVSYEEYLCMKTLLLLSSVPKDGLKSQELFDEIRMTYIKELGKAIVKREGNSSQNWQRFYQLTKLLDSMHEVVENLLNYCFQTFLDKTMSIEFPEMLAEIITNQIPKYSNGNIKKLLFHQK

[4] = target: Glucocorticoid receptor (Homo sapiens) (UniProt P04150); assay: GR-EFC Redistribution (AID 451; calls by dose curve; note: potency is the fitted concentration of half-maximal effect); conditions: CHO-K1 GR-EFC translocation, beta-gal luminescence, 2 h
Method in brief: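 CHO-K1 cells stably expressing nuclear-localized β-gal enzyme acceptor and GR fused C-terminally to the enzyme donor fragment; ligand-driven nuclear translocation restores β-gal by complementation. Compounds titrated up to 46 uM final, 2 h at 37 °C; luminescence read.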

[5] = target: 3',5'-cyclic-AMP phosphodiesterase 4B (Homo sapiens) (UniProt Q07343); assay: qHTS Assay for Inhibitors of PDE-IV (AID 607; active = well fitted activation curve with a large enough effect in the main read-out, with a control signal flat, not every such curve was filed as active; note: % of control where 0% means no effect); conditions: HEK293 ACTOne CNG channel cells, membrane potential fluorescence; series mostly up to 22.9 µM
Sequence of 3',5'-cyclic-AMP phosphodiesterase 4B (Homo sapiens) (Q07343 whole entry, looked up): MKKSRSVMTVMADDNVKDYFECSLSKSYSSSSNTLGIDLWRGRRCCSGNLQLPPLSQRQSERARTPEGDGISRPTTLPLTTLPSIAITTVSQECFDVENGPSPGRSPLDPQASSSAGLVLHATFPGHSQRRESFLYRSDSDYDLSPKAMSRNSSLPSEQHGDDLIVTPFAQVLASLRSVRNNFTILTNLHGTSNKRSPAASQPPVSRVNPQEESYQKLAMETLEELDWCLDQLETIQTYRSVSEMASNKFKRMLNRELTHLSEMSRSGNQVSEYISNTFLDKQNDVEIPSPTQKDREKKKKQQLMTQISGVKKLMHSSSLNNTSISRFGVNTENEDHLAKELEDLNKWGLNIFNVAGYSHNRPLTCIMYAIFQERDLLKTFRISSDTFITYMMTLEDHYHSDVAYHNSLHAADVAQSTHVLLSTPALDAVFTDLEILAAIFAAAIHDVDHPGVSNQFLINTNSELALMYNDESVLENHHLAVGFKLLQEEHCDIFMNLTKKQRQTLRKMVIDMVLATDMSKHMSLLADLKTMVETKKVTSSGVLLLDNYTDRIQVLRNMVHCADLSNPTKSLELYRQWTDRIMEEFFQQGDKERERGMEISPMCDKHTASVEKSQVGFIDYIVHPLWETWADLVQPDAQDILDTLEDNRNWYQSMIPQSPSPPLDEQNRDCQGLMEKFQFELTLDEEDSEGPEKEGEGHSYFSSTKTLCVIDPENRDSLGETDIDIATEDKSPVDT
Method in brief: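 Cell-based read-out of cAMP via a modified cyclic nucleotide-gated channel and membrane potential dye (535/590 nm) in HEK293 cells expressing PDE4 endogenously. Compounds tested up to 22.9 uM final; 100 uM RO 20-1724 reference.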

[6] = target: Cytochrome P450 3A4 (Homo sapiens) (UniProt P08684); assay: qHTS Assay for Activators of Cytochrome P450 3A4 (AID 885); conditions: recombinant CYP3A4, Luciferin-PPXE luminescence, 60 min; series mostly up to 57.1 µM; note: nearly all actives have a fitted effect of over 65% in size
Sequence of Cytochrome P450 3A4 (Homo sapiens) (P08684 whole entry, looked up): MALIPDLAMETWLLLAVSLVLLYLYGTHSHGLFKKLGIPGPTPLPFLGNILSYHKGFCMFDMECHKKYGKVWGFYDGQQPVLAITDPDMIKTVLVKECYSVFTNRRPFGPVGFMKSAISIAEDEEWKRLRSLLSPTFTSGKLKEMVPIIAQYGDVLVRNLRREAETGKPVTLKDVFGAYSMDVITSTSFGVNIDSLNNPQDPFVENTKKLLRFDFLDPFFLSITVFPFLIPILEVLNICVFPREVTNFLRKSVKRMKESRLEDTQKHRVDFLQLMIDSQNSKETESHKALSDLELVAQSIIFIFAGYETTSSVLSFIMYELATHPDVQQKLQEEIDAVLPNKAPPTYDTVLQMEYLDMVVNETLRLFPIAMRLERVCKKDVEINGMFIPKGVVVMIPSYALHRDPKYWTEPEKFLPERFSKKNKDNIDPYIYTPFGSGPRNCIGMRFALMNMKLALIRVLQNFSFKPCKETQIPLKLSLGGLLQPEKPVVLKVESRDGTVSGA
Method in brief: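 Luminescent readout of luciferin formed from 25 uM Luciferin-PPXE (KM level) by 20 nM CYP3A4 in 200 mM KPO4, with 60 min NADPH-driven reaction at room temperature after 10 min compound exposure. Ketoconazole (57 uM) defined 100% inhibition.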

[7] = target: Dual specificity protein kinase CLK4 (Homo sapiens) (UniProt Q9HAZ1); assay: qHTS Assay for Inhibitors of CDC-like Kinase 4 (Kinase-Glo Assay) (AID 1770); conditions: recombinant Clk4, Kinase-Glo ATP depletion luminescence; series mostly up to 66.7 µM; note: nearly all actives have a fitted effect of over 65% in size; note: potency is the fitted concentration of half-maximal effect
Sequence of Dual specificity protein kinase CLK4 (Homo sapiens) (Q9HAZ1 whole entry, looked up): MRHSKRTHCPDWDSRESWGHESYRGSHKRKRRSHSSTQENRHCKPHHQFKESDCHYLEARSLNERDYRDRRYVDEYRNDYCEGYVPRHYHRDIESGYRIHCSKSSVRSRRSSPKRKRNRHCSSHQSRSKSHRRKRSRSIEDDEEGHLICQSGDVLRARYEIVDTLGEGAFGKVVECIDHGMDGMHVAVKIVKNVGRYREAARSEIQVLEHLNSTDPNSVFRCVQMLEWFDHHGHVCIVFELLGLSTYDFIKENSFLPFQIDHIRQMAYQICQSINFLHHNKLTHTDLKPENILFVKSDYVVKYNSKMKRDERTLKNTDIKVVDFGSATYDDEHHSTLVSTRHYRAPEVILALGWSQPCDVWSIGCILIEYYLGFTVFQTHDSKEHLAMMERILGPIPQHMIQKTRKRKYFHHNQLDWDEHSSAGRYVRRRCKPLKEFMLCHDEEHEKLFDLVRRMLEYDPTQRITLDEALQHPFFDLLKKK
Method in brief: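 Recombinant human Clk4 (25 nM) phosphorylated RS repeat peptide (100 uM) with 1 uM ATP in Tris pH 7.5/MgCl2/EGTA/DTT/Triton buffer for 4.5 h at room temperature. Residual ATP was quantified by Kinase-Glo luciferase luminescence.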

[8] = target: Dual specificity protein kinase CLK4 (Homo sapiens) (UniProt Q9HAZ1); assay: qHTS Assay for Inhibitors of CDC-like Kinase 4 (ADP-Glo Assay) (AID 1771); conditions: recombinant CLK4, ADP-Glo luminescence; series mostly up to 80 µM; note: nearly all actives have a fitted effect of over 70% in size; note: potency is the fitted concentration of half-maximal effect
Method in brief: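 Compounds are pin-transferred onto substrate mix (100 uM RS peptide, 1 uM ATP), then 25 nM Clk4 is added. After 1 hr at room temperature, ADP-Glo reagent runs 45 min, detection reagent 30 min, then luminescence is read.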

[9] = target: Dual specificity protein kinase CLK4 (Homo sapiens) (UniProt Q9HAZ1); assay: qHTS Assay for Inhibitors of CDC-like Kinase 4 (ADP-FP Assay) (AID 1795); conditions: Transcreener ADP fluorescence polarization; series mostly up to 50 µM; note: nearly all actives have a fitted effect of over 60% in size; note: potency is the fitted concentration of half-maximal effect
Method in brief: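 Recombinant human Clk4 (6.25 nM) phosphorylated RS repeat peptide (100 uM) with 1 uM ATP in Tris pH 7.5/MgCl2/EGTA/DTT/Triton buffer for one hour. ADP was quantified by Transcreener competitive fluorescence polarization against an ADP calibration curve.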

[10] = target: Ubiquitin carboxyl-terminal hydrolase 1 (Homo sapiens) (UniProt O94782); assay: Inhibitors of USP1/UAF1: Pilot qHTS (AID 504865); conditions: purified USP1/UAF1, Ub-rhodamine cleavage fluorescence; series mostly up to 54.9 µM;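 note: rhodamine fluorescence freed from ubiquitin-rhodamine substrate followed over time; top concentration of the series differs between compounds; % is set by controls: 0 for no effect and ±100 for the full control effect; nearly all actives have a fitted effect of over 35% in size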
Sequence of Ubiquitin carboxyl-terminal hydrolase 1 (Homo sapiens) (O94782 whole entry, looked up): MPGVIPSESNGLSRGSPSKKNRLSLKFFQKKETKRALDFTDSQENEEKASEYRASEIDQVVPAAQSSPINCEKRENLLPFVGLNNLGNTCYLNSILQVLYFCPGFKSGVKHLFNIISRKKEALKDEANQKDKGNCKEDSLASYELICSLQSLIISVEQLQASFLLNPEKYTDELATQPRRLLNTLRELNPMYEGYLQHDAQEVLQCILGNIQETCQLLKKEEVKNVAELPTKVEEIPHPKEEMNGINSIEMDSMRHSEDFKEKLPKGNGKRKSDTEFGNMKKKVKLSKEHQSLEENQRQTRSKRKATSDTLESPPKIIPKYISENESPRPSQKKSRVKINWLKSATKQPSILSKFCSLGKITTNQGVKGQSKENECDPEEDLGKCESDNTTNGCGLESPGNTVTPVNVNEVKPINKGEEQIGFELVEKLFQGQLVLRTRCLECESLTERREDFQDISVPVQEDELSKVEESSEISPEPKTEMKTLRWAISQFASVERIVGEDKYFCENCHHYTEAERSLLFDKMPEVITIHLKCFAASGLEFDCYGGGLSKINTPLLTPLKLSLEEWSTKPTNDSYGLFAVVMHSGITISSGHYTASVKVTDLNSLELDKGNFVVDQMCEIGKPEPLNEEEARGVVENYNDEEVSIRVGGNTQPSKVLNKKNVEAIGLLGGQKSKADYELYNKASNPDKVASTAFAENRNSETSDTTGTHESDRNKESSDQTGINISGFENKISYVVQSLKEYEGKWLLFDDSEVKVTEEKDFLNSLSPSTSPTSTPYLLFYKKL
Method in brief: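 USP1/UAF1 complex (1nM) preincubated with compound 15 min at room temperature, then Ub-Rho substrate (150nM final) added. Fluorescence read kinetically at 480/540 nm, 6 reads every 60 seconds. Buffer: 50mM HEPES pH 7.8, 0.5mM EDTA, 0.1 mg/ml BSA, 1mM TCEP, 0.01% Tween-20.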

[11] = Primary qHTS for small molecule stabilizers of the endoplasmic reticulum resident proteome: Secreted ER Calcium Modulated Protein (SERCaMP) assay (AID 1508630); conditions: SH-SY5Y GLuc-SERCaMP (Gaussia luciferase released on ER calcium loss) secretion, thapsigargin, luminescence; series mostly up to 38.4 µM; note: % is set by controls: 0 for no effect and ±100 for the full control effect
Method in brief: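 The SH-SY5Y reporter protocol was run at 3 concentrations up to 38.3 uM (primary) or 11 concentrations (follow-up): 16 h compound, 100 nM thapsigargin for 4 h, then extracellular luciferase luminescence.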

[12] = AP1 Signaling Pathway (AID 357; active = well fitted curve in either direction with a large enough effect, not every such curve was filed as active; note: % is set by controls: 0 for no effect and ±100 for the full control effect); conditions: ME-180 AP-1-bla reporter, EGF-induced, beta-lactamase ratio, 5 h; at 7.69 µM (top of the series) unless noted
Method in brief: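 AP-1-bla ME-180 cells with beta-lactamase reporter under AP-1 response element, stimulated with EC50 EGF; compounds titrated, 5 hours at 37 degrees Celsius. CCF4 read at 460/530 nm ratio; positive and negative modulators judged by AC50.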

[13] = target: Cytochrome P450 1A2 (Homo sapiens) (UniProt P05177); assay: p450-cyp1a2 (AID 410; calls by dose curve; note: potency is the fitted concentration of half-maximal effect); conditions: recombinant CYP1A2, luciferin-ME demethylation, luminescence; series mostly up to 57 µM
Sequence of Cytochrome P450 1A2 (Homo sapiens) (P05177 whole entry, looked up): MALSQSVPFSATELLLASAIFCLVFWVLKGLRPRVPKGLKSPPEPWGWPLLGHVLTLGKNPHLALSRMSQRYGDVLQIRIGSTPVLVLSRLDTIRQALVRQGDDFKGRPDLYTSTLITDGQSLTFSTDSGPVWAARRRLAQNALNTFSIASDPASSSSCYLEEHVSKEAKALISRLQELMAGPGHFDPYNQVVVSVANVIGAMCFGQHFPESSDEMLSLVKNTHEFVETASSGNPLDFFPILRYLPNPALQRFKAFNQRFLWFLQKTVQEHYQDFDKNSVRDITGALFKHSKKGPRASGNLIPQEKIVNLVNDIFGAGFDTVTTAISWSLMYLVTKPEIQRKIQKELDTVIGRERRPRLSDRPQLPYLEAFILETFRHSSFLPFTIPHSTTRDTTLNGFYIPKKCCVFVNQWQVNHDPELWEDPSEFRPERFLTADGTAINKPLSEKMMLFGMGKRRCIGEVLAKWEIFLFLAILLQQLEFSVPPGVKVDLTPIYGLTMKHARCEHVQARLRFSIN
Method in brief: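 O-Demethylation of luciferin 6' methyl ether by human CYP1A2 is monitored as luciferase luminescence. Substrate sits at Km (100uM); enzyme is 20nM. Values are scaled to 57 uM furafylline as maximal inhibition.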

[14] = Stat Signaling Pathway (AID 446; active = well fitted curve in either direction with a large enough effect, not every such curve was filed as active;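 note: ME-180 cervical cancer cells given 40 pM IL-6 alongside compound; SIE-controlled beta-lactamase reporter measured as 460/530 nm FRET emission ratio; % is set by controls: 0 for no effect and ±100 for the full control effect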); conditions: ME-180 SIE beta-lactamase reporter, IL-6 stimulated, 5 h; at 7.69 µM (top of the series) unless noted
Method in brief: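 FRET read-out (405 nm excitation, 460/530 nm emission) of a beta-lactamase reporter under a STAT-inducible element in ME-180 cervical carcinoma cells. Cells with compound receive 40 pM IL-6 for 5 h. Values are normalised to AC90 stimulation and AC90 JAK-inhibitor controls.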

[15] = target: Mitogen-activated protein kinase 10 (Mus musculus) (UniProt Q61831); assay: JNK3 AlphaScreen Assay (AID 530; active = well fitted curve in either direction with a large enough effect, not every such curve was filed as active); conditions: JNK3 lysate, c-Jun phosphorylation; series mostly up to 57.1 µM
Method in brief: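 Phosphorylation of biotinylated GST-cJun(1-79) at Ser73 is measured by AlphaScreen proximity luminescence. Enzyme is JNK3 in HepG2 lysates activated with interleukin-1beta and tumor necrosis factor alpha; ATP is 10 uM final.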

[16] = target: Cytochrome P450 3A4 (Homo sapiens) (UniProt P08684); assay: qHTS Assay for Inhibitors and Substrates of Cytochrome P450 3A4 (AID 884); conditions: recombinant CYP3A4, Luciferin-PPXE luminescence; series mostly up to 57.1 µM; note: potency is the fitted concentration of half-maximal effect; nearly all actives have a fitted effect of over 50% in size
Method in brief: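 Luminescent readout of luciferin produced by CYP3A4 (20 nM) dealkylation of Luciferin-PPXE, 25 uM (its KM). NADPH-driven reaction ran 60 min at RT after 10 min compound preincubation; data scaled to 57 uM ketoconazole as 100% inhibition.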

[17] = target: Cytochrome P450 2C19 (Homo sapiens) (UniProt P33261); assay: qHTS Assay for Inhibitors and Substrates of Cytochrome P450 2C19 (AID 899); conditions: recombinant CYP2C19, luciferin-H EGE luminescence; series mostly up to 57.1 µM; note: potency is the fitted concentration of half-maximal effect; nearly all actives have a fitted effect of over 60% in size
Sequence of Cytochrome P450 2C19 (Homo sapiens) (P33261 whole entry, looked up): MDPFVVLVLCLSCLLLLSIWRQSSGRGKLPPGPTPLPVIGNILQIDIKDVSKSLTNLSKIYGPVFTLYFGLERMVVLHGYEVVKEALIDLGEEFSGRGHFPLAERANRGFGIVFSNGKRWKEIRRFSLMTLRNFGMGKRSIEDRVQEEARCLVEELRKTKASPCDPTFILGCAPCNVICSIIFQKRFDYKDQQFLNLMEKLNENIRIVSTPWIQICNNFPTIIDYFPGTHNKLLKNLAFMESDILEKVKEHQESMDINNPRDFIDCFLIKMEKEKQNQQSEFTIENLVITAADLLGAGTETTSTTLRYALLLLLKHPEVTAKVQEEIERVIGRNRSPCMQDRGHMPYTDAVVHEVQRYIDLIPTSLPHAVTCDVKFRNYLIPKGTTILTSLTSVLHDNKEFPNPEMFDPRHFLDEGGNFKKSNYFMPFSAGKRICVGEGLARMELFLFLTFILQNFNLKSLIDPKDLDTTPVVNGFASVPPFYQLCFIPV
Method in brief: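 NADPH-dependent conversion of Luciferin-H EGE (10uM, at KM) by 5nM enzyme in 50mM KPO4, 60 min at 37C following 10 min compound preincubation. Stopped with luciferin detection buffer; luminescence read after 20 min.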

[18] = qHTS Assay for Identification of Small Molecule Agonists for Hypoxia Response Element Signaling Pathway (AID 914; active = well fitted activation curve with a large enough effect in the signal ratio, with a control signal flat, not every such curve was filed as active; the % refers to the signal ratio; note: potency is the fitted concentration of half-maximal effect); conditions: ME-180 (cervical carcinoma) HRE-bla reporter, beta-lactamase ratio, CoCl2, 17 h; activation: active compounds read high
Method in brief: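 Reporter activity (beta-lactamase, CCF4 460nm/530nm ratio) in HRE-bla ME-180 cells is recorded after 17 h compound exposure with EC50 CoCl2 at 37 degrees Celsius. AC50 values come from titration data.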

[19] = target: Cytochrome P450 2D6 (Homo sapiens) (UniProt P10635); assay: qHTS Assay for Inhibitors and Substrates of Cytochrome P450 2D6 (AID 891); conditions: recombinant CYP2D6, luciferin-ME EGE luminescence; series mostly up to 57.1 µM; note: potency is the fitted concentration of half-maximal effect; nearly all actives have a fitted effect of over 60% in size
Method in brief: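 Luminescent read-out of luciferin formed by 5 nM human CYP2D6 demethylating 30 uM Luciferin-ME EGE (Km level) over 60 min at room temperature after NADPH regeneration addition. Data normalized to full inhibition by 1.43 uM quinidine.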

O=c1c(-c2ccc(Cl)cc2)nc2cnc(N3CCNCC3)nc2n1-c1ccccc1
active: activity change, negative = inhibition [2] 153% [activator]
inactive: Potency [1] > 11.4 µM | Potency [3] > 9.22 µM | Potency [4] > 46 µM | Potency [5] | Potency [6] | Potency [7] | Potency [8] | Potency [9] | Potency [10] | outcome [11]

Cc1cnc(CNc2ccnc(-c3ccccc3C)n2)cn1
inactive: activity change, negative = inhibition [12] 3.37% | activity change, negative = inhibition [2] -3.78% | activity, negative = inhibition [14] -1.97% | Potency [3] > 46 µM | Potency [4] > 46 µM | Potency [15] | Potency [5] | Potency [6] | Potency [7] | Potency [8] | Potency [9] | Potency [10] | outcome [11]
active: Potency [13] 12.6 µM

CN(C)c1ccc(-c2cncnc2Nc2ccc(F)cc2)cc1
active: Potency [13] 0.501 µM | Potency [16] 0.794 µM | Potency [17] 0.794 µM | Potency [7] 10 µM | Potency [8] 10 µM
inactive: Potency [1] > 11.4 µM | activity, negative = inhibition [14] -2.86% | Potency [3] > 46 µM | Potency [4] > 46 µM | Potency [6] | Potency [9] | Potency [10] | outcome [11]

COc1cccc(Nc2ncc3nc(-c4cc(F)cc(F)c4)c(=O)n(C[C@H]4CCCO4)c3n2)c1
inactive: Potency [1] > 11.4 µM | activity, negative = inhibition [14] -10.3% | Potency [3] > 9.22 µM | Potency [4] > 46 µM | Potency [15] | Potency [5] | Potency [6] | Potency [7] | Potency [8] | Potency [9] | Potency [10] | outcome [11]

CN(C)c1ncc2nc(-c3ccccc3)c(=O)n(Cc3cccs3)c2n1
active: Potency [18] 3.16 µM
inactive: Potency [1] > 11.4 µM | Potency [3] > 9.22 µM | Potency [4] > 46 µM | Potency [6] | Potency [7] | Potency [8] | Potency [9] | Potency [10] | outcome [11]

O=c1c(-c2cc(F)cc(F)c2)nc2cnc(N3CCOCC3)nc2n1Cc1ccc(F)cc1
inactive: Potency [1] > 11.4 µM | Potency [3] > 9.22 µM | Potency [4] > 46 µM | Potency [15] | Potency [5] | Potency [7] | Potency [8] | Potency [9] | Potency [10] | outcome [11]
active: Potency [18] 3.16 µM

COc1ccc2[nH]cc(CCNc3ncnc4ccc(-c5c(C)noc5C)cc34)c2c1
inactive: Potency [1] > 11.4 µM | Potency [3] > 46 µM | Potency [4] > 46 µM | Potency [15] | Potency [5] | Potency [6] | Potency [10] | outcome [11]
active: Potency [13] 7.94 µM | Potency [16] 3.16 µM | Potency [19] 6.31 µM | Potency [17] 3.98 µM | Potency [7] 7.94 µM | Potency [8] 5.01 µM | Potency [9] 3.98 µM
